Several values for one entry are separate records, joined by “and”; a condition that tells them apart may be missing. Identical values can stand only once. The whole screen tested about 5,500 compounds, of which about 2,000 (36%) were called active. Not shown: some 18% with an inconclusive outcome. No stated cut-off is given here; in the data, active means normalized growth mostly below about 0.91 (no sharp cut-off); inconclusive means no clear call, values can overlap the other calls; inactive means mostly above about 0.92. This is one part of the list.
Test: chemical genetic growth profiling, strain panel (AID 1159580);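 further: tested at 20 µM; growth read once vehicle control cultures reached saturation at 30 °C; 1 = growth at the plate median or of vehicle wells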
Conditions: S. cerevisiae deletion strains, growth OD
[1] = locus YAL013W, strain DEP1, stronger effect = lower value
[2] = locus YDR150W, strain NUM1, stronger effect = lower value
[3] = locus YGR078C, strain PAC10, stronger effect = lower value
[4] = locus YMR263W, strain SAP30, stronger effect = lower value
[5] = locus YPL055C, strain LGE1, stronger effect = lower value
[6] = locus YPL241C, strain CIN2, stronger effect = lower value
[7] = locus YBR229C, strain ROT2, stronger effect = lower value
[8] = locus YDL101C, strain DUN1, stronger effect = lower value
[9] = locus YEL061C, strain CIN8, stronger effect = lower value
[10] = locus YHR030C, strain SLT2, stronger effect = lower value
[11] = locus YHR087W, strain rtc3, stronger effect = lower value
[12] = locus YJR043C, strain POL32, stronger effect = lower value
[13] = locus YJR075W, strain HOC1, stronger effect = lower value
[14] = locus YLR039C, strain RIC1, stronger effect = lower value
[15] = locus YLR058C, strain SHM2 (second series), stronger effect = lower value
[16] = locus YLR085C, strain ARP6, stronger effect = lower value
[17] = locus YLR262C, strain YPT6, stronger effect = lower value
[18] = locus YML094W, strain GIM5, stronger effect = lower value
[19] = locus YMR219W, strain ESC1, stronger effect = lower value
[20] = locus YNL153C, strain GIM3, stronger effect = lower value
[21] = locus YNL298W, strain CLA4 (second series), stronger effect = lower value
[22] = locus YNL322C, strain KRE1, stronger effect = lower value
[23] = locus YNR030W, strain Alg12, stronger effect = lower value
[24] = locus YPR135W, strain CTF4, stronger effect = lower value

Measured: normalized growth

CNC(CC(=O)O)C(=O)O (configuration not stated)
inactive: [1] 1.02 | locus YAL040C, strain CLN3, stronger effect = lower value 1.02 | locus YCL061C, strain MRC1 (second series), stronger effect = lower value 1.02 | [2] 1.03 | locus YDR363W, strain ESC2, stronger effect = lower value 1 | locus YER002W, strain NOP16, stronger effect = lower value 1 | [3] 1.02 | [4] 1.01 | locus YMR307W, strain GAS1, stronger effect = lower value 1.02 | locus YNL175C, strain NOP13, stronger effect = lower value 1.01 | locus YNL197C, strain WHI3, stronger effect = lower value 1 | locus YNL224C, strain SQS1, stronger effect = lower value 1.01 | locus YOR083W, strain WHI5 (second series), stronger effect = lower value 1.05 | [5] 1.02 | [6] 1.03

CCOC(=O)CC(=O)Nc1scc(C)c1C(=O)OCC
inactive: [1] 0.988 | [7] 0.977 | [8] 0.97 | locus YDL134C, strain PPH21, stronger effect = lower value 0.923 | [2] 0.995 | [9] 0.943 | [3] 0.947 | [10] 0.906 | [11] 0.924 | locus YJL187C, strain SWE1, stronger effect = lower value 0.958 | [12] 0.979 | [13] 0.951 | locus YKL190W, strain CNB1, stronger effect = lower value 0.97 | [14] 0.987 | [15] 0.98 | [16] 0.872 | [17] 0.994 | [18] 0.933 | [19] 0.968 | [4] 0.984 | locus YNL128W, strain TEP1, stronger effect = lower value 0.98 | [20] 0.969 | [21] 0.934 | [22] 0.957 | [23] 0.924 | [5] 0.968 | [6] 0.936 | [24] 1.14

CCOC(=O)c1c(N=Cc2cc(Br)c(Br)cc2O)sc2c1CCCC2
active: [1] 0.131 | [7] 0.542 | locus YDL214C, strain PRR2, stronger effect = lower value 0.667 | locus YDR477W, strain SNF1, stronger effect = lower value 0.595 | [9] 0.265 | locus YER123W, strain YCK3, stronger effect = lower value 0.541 | locus YER133W, strain GLC7, stronger effect = lower value 0.696 | locus YGR040W, strain KSS1, stronger effect = lower value 0.612 | locus YGR052W, strain FMP48, stronger effect = lower value 0.45 | [3] 0.241 | locus YGR092W, strain DBF2, stronger effect = lower value 0.173 | [10] 0.211 and 0.239 | locus YHR079C, strain IRE1, stronger effect = lower value 0.262 | locus YHR082C, strain KSP1, stronger effect = lower value 0.368 | [11] 0.554 | locus YHR205W, strain SCH9, stronger effect = lower value 0.458 | locus YJL095W, strain BCK1, stronger effect = lower value 0.314 | locus YJL157C, strain FAR1, stronger effect = lower value 0.589 | [12] 0.318 | locus YJR066W, strain TOR1, stronger effect = lower value 0.38 | [13] 0.769 | locus YKL048C, strain ELM1, stronger effect = lower value 0.629 | locus YKL067W, strain YNK1, stronger effect = lower value 0.674 | locus YKL101W, strain HSL1, stronger effect = lower value 0.555 | locus YKL203C, strain TOR2, stronger effect = lower value 0.614 | [14] 0.164 | [15] 0.916 | [16] 0.118 | locus YLR113W, strain HOG1, stronger effect = lower value 0.475 | locus YLR133W, strain CKI1, stronger effect = lower value 0.608 | [17] 0.17 | locus YLR403W, strain SFP1, stronger effect = lower value 0.525 | locus YML070W, strain DAK1, stronger effect = lower value 0.576 | [18] 0.442 | locus YMR205C, strain PFK2 (second series), stronger effect = lower value 0.635 | [19] 0.83 | [4] 0.162 | locus YNL020C, strain ARK1, stronger effect = lower value 0.51 | [20] 0.511 | locus YNL183C, strain NPR1, stronger effect = lower value 0.468 | [21] 0.652 | locus YNL307C, strain MCK1 (second series), stronger effect = lower value 0.314 | [22] 0.714 | [23] 0.533 | locus YOL006C, strain TOP1, stronger effect = lower value 0.209 | locus YOL136C, strain PFK27, stronger effect = lower value 0.577 | locus YOR061W, strain CKA2, stronger effect = lower value 0.383 | locus YOR119C, strain RIO1, stronger effect = lower value 0.63 | locus YOR231W, strain MKK1, stronger effect = lower value 0.335 | locus YPL031C, strain PHO85, stronger effect = lower value 0.561 | [5] 0.113 | locus YPL153C, strain RAD53, stronger effect = lower value 0.511 | locus YPL204W, strain HRR25, stronger effect = lower value 0.575 | [6] 0.558 | locus YPL256C, strain CLN2, stronger effect = lower value 0.458 | [24] 0.635
0.963 (inactive) and 0.697 (active): [8]
inactive: locus YAR019C, strain CDC15, stronger effect = lower value 0.975 | locus YBL105C, strain PKC1, stronger effect = lower value 0.97 | locus YBR135W, strain CKS1, stronger effect = lower value 0.968 | locus YBR136W, strain MEC1, stronger effect = lower value 0.97 | locus YBR160W, strain CDC28, stronger effect = lower value 0.976 | locus YDL017W, strain CDC7, stronger effect = lower value 0.976 | locus YDL028C, strain MPS1, stronger effect = lower value 0.956 | locus YDL108W, strain KIN28, stronger effect = lower value 0.959 | locus YDL132W, strain cdc53, stronger effect = lower value 0.964 | locus YDR052C, strain DBF4, stronger effect = lower value 0.971 | locus YDR054C, strain cdc34, stronger effect = lower value 0.97 | locus YDR226W, strain ADK1, stronger effect = lower value 0.975 | locus YFL009W, strain cdc4, stronger effect = lower value 0.983 | locus YFL029C, strain CAK1, stronger effect = lower value 0.977 | locus YFR003C, strain YPI1, stronger effect = lower value 0.961 | locus YFR019W, strain FAB1, stronger effect = lower value 0.804 | locus YFR028C, strain CDC14, stronger effect = lower value 0.982 | locus YGR229C, strain SMI1, stronger effect = lower value 0.969 | locus YIL147C, strain SLN1, stronger effect = lower value 0.96 | locus YJL128C, strain PBS2, stronger effect = lower value 0.959 | locus YJR016C, strain ILV3, stronger effect = lower value 0.968 | locus YJR066W, strain TOR1 (second series), stronger effect = lower value 0.724 | locus YKL193C, strain SDS22, stronger effect = lower value 0.964 | locus YMR001C, strain CDC5, stronger effect = lower value 0.975 | locus YMR277W, strain FCP1, stronger effect = lower value 0.968 | locus YNL006W, strain LST8, stronger effect = lower value 0.976 | locus YNL161W, strain CBK1, stronger effect = lower value 0.981 | locus YNL207W, strain RIO2, stronger effect = lower value 0.969 | locus YNL222W, strain SSU72, stronger effect = lower value 0.974 | locus YOL078W, strain AVO1, stronger effect = lower value 0.967 | locus YOR329C, strain SCD5, stronger effect = lower value 0.974 | locus YPL209C, strain IPL1, stronger effect = lower value 0.975 | locus YPR025C, strain CCL1, stronger effect = lower value 0.981 | locus YPR106W, strain ISR1, stronger effect = lower value 0.968 | locus YPR111W, strain DBF20, stronger effect = lower value 0.964 | strain NNK1, stronger effect = lower value 0.96 | strain TSCII, stronger effect = lower value 0.971

Source: PubChem BioAssay AID1159580 (chemical genetic matrix, 2015)
